Sampled rows, rich in hits. Any-hit rate of the full collection: about 4%.
TRPM1 prom inh = reduces MITF-dependent TRPM1 promoter luciferase signal; SK-MEL-5 TRPM1 promoter luciferase, 24 h; inhibition, % at 12.5 µM; hit rate 0.83% among 330,000;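 active means mean inhibition across replicates of 60% or more, whatever share of single replicates reaches that level; inconclusive means some that reach 60%, reason not given; inactive means mean inhibition across replicates below 60%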
Peg3 prom inh = Peg3 promoter activity inhibition. inhibition, % at 20 µM. hit rate 1.7% among 360,000. HeLa PEG-Prom luciferase reporter, luminescence, overnight;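 active means inhibition of at least 50% at 20 µM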
EBV LMP1 NFkB = reduces LMP1-driven NF-kappaB luciferase signal. LMP1-induced NF-kappaB luciferase reporter cells, luminescence. inhibition, % at 12.5 µM. hit rate 0.69% among 350,000. AID 504558; in the data active means inhibition above about 41%; inconclusive means no clear call, values can overlap the other calls
TROY NFkB inh = TROY signaling inhibition | Q293 LMP1-TROYcd NF-kB luciferase reporter, 4 h | inhibition, % at 10 µM | hit rate 0.98% among 360,000;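 active means compounds whose plate-normalised and pattern-corrected inhibition of the luciferase reporter signal at the single screening dose is 50% or more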
HIF-2a block = HIF-2a inhibition. inhibition, % at 18.8 µM. 786-0 RCC cells HIF-2a reporter, luciferase luminescence, overnight. hit rate 0.72% among 360,000;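 active means inhibition of the luminescence signal of 40% or more relative to plate controls, in a single-dose primary screen at 18.75 µM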
TWEAK Fn14 block = blocks TWEAK-Fn14 interaction in a reporter cell assay | hit rate 2% among 360,000 | inhibition, % at 10 µM | TWEAK-stimulated Fn14 reporter cells, luciferase luminescence, 8 h; in the data active means inhibition above about 50%
A number is an active result; i = inactive; ? = inconclusive; nt = no result given.

SMILES	TRPM1 prom inh	Peg3 prom inh	EBV LMP1 NFkB	TROY NFkB inh	HIF-2a block	TWEAK Fn14 block
COc1ccccc1NS(=O)(=O)c1cc2c3c(c1)CCN3C(=O)CC2	i	i	i	i	i	i
O=C(Nc1ccc(F)cc1)Nc1nnc(-c2ccncc2)s1	i	i	i	i	i	i
O=C(CCl)c1cc2c3c(c1)CC(=O)N3CCC2	i	81.0	i	i	i	i
CCOc1ccc(C(=O)Nc2cccc(C)n2)cc1	i	i	i	i	i	63.5
O=C(C(O)c1ccccc1)N1CCN(S(=O)(=O)c2ccc(C(F)(F)F)cc2)CC1 (stereo not given)	nt	nt	nt	nt	i	nt
COc1cc(NC(=O)c2cc3c(C)nc4ccccc4c3o2)cc(OC)c1OC	i	56.1	i	i	i	i
COc1ccc(C=C2CCc3ccccc3C2=O)cc1	nt	i	nt	61	i	94
CN(C)S(=O)(=O)c1ccc(Cl)c(C(=O)Nc2nc3ccccc3[nH]2)c1	i	i	i	i	i	i
CCSc1nnc(SCC(=O)c2c(N)n(C)c(=O)n(C)c2=O)s1	i	i	i	i	i	i
O=C(Nc1cccc2ncccc12)c1cc2ccccc2o1	i	i	i	i	i	i
CCOCCn1ccc2c(OCC(=O)Nc3ccc(OC)cc3OC)cccc2c1=O	i	52	i	i	i	i
O=C(CSc1nnc2c(n1)[nH]c1ccccc12)N1CCCCC1	i	i	i	i	i	65
CC(C)CC(=O)NCCNC(=O)c1cc(OCC(F)(F)F)ccc1OCC(F)(F)F	i	i	i	nt	i	75.6
CCOC(=O)C1=C[C@@H](C2CCCC2)N(S(=O)(=O)c2ccc([N+](=O)[O-])cc2)[C@H]1c1ccccc1	nt	i	nt	i	i	i
COc1cccc(NC(=O)COC(=O)c2c3c(nc4ccccc24)CCC(C)C3)c1 (stereo not given)	i	71	i	i	i	57
Fc1ccccc1COc1ccc(Br)cc1CNCc1cccnc1	i	i	i	i	i	i
CCCCCn1c2c(c(=N)c3ccccc31)CCC2	i	i	i	i	i	i
CCOC(=O)CCC(=O)Nc1ncnc2c1C(c1ccccc1)c1c(ccc3ccccc13)O2 (stereo not given)	i	i	i	i	i	i
CCc1ccc(CNC(=O)c2cc3c(C)nc4ccccc4c3o2)cc1	i	i	i	i	i	58.3
Clc1ccccc1-c1nc2ccccc2c2nc3ccccc3n12	i	i	i	57.1	i	i
COc1ccc(C2(C)C(C#N)C(=O)NC(=O)C2C#N)cc1 (stereo not given)	i	i	i	i	i	i
COc1ccc(-n2ncc3c(N4CCCCC4)ncnc32)cc1	84	81	76	86	81	104
C=CCN(c1ccc(F)cc1)S(=O)(=O)c1cc(C(=O)NC2CC2)ccc1Cl	nt	i	i	i	i	i
Cc1cc2cc(CN(Cc3ccco3)S(=O)(=O)c3c(C)ccc4nsnc34)c(=O)[nH]c2cc1C	i	i	44	i	i	i
Cc1ccc(/C=C/c2nc3ccccc3c(=O)[nH]2)cc1	i	i	45.0	51.5	i	74.9
SMILES	TRPM1 prom inh	Peg3 prom inh	EBV LMP1 NFkB	TROY NFkB inh	HIF-2a block	TWEAK Fn14 block
O=C1NC2(CCN(Cc3ccccc3)CC2)Oc2ccccc21	i	i	i	i	i	i
c1ccc2c(c1)ccc1ccccc12	i	i	i	i	i	i
COCCCNC(=O)c1c[nH]c2ccc(S(=O)(=O)N3CCc4ccccc43)cc2c1=O	i	i	i	i	i	i
Cc1sc2ncnc(N3CCC(C(=O)Nc4ccc(Br)cc4Br)CC3)c2c1C	i	i	i	56	i	i
COc1ccccc1NC(=S)N(CCCN(C)C)Cc1cc2cc3c(cc2[nH]c1=O)OCO3	i	i	i	i	i	i
CCNC(=O)N(CC)C[C@H]1N[C@@](Cc2ccccc2)(C(=O)OC)[C@H]2C(=O)N(C)C(=O)[C@@H]12	i	i	65	i	i	i
Cc1ccc(O)c(Nc2c3ccccc3nc3ccccc23)c1	i	61.1	i	i	i	i
O=[N+]([O-])c1ccc(-c2ccc(C=Nc3cccc4ccccc34)o2)cc1	i	i	i	62.8	i	61.9
COc1ccc(C(=O)Nc2ccccc2N2CCN(C(=O)c3ccccc3)CC2)cc1Br	i	i	i	i	i	i
NC(=O)c1ccc(-n2c(CCC(=O)O)ccc2-c2cccs2)cc1	i	i	i	i	i	i

Assay outcomes from PubChem BioAssay.
